Bioassay records (PubChem BioAssay)
In the library only some 2.8% were active in any assay of this set; here they are far more common.
POLK inh: blocks human DNA polymerase kappa activity; actives 0.53% (n = 400,000); Q9UBT6; Potency, µM (top dose mostly 107 µM), hits mostly inhibitors; AID 588579; purified Pol kappa, fluorescent DNA synthesis assay, 10 min
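Here, compound and 10 nM enzyme are combined for 15 min at room temperature; adding 50 nM substrate (final) starts DNA synthesis, tracked by fluorescence at 0 and 10 min against buffer-only wells.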
POLI inh: DNA polymerase iota (human) inhibition; Q9UNA4; Pol iota fluorescent replication assay, 10 min; Potency, µM (top dose mostly 115 µM), hits mostly inhibitors; actives 1% (n = 390,000)
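Pol iota at 10 nM preincubated 15 min with compounds at room temperature; reaction started with fluorescent substrate, 50 nM final. Fluorescence read kinetically at 0 and 10 min; buffer-only wells as negative control.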
PI5P4Ka inh: blocks human PI5P4K alpha kinase activity. P48426. PI5P4Kalpha enzyme, ADP-Glo luminescence, 60 min; active compounds read low. max response, %. actives 1.2% (n = 330,000); active means max response of -50% or lower; inconclusive means between -30% and -50%; inactive means -30% or higher; further: value at the top dose of about 77 µM
Target sequence (P48426 whole entry, looked up): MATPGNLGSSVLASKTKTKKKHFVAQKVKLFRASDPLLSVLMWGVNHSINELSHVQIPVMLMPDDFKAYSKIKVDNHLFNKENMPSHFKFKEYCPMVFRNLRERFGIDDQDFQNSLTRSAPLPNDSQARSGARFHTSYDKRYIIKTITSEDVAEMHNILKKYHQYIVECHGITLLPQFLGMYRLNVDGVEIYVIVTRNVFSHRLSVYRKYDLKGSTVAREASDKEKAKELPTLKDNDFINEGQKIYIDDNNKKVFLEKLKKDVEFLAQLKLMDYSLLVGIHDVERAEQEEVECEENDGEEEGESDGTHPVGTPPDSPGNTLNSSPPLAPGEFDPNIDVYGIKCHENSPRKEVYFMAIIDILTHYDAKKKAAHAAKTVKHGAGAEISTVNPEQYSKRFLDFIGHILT
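Enzyme plus substrate dispensed, test compounds pinned in, then ATP (5 microM final) added. After 60 min at RT, ADP-Glo reagent 1 for 45 min and reagent 2 for 30 min preceded luminescence imaging.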
POLB inh: blocks human DNA polymerase beta activity; P06746; Potency, µM (titrated, usually from 114 µM), usual class: inhibitors; actives 1.3% (n = 340,000); Pol beta primer extension/strand displacement, fluorescence kinetic
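10 nM enzyme + cpd, 15 min RT; start with substrate 50 nM final; read 0 min and after 10 min RT. Corrected, normalized data; 4-parameter Hill curve fit.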
POLH inh: inhibitors of human DNA polymerase eta; Q9Y253; actives 1.2% (n = 390,000); Potency, µM (top dose mostly 114 µM), actives largely listed as inhibitors; recombinant Pol eta, fluorescent DNA replication assay; AID 588591
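Pol eta at 10 nM preincubated with compounds 15 min at room temperature; reaction started with fluorescent substrate (50 nM final) and read kinetically at 0 and 10 min.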
WRN helicase inh: WRN helicase (human) inhibition; Q14191; WRN helicase unwinding, fluorescent forked duplex, kinetic; Potency, µM (highest dose often 114 µM), usual class: inhibitors; actives 0.46% (n = 360,000); AID 651768; further: nearly all actives have a fitted effect of over 55% in size
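Kinetic fluorescence helicase assay: unwinding of a quenched forked DNA duplex (100 nM final) with 2 mM ATP final raises red fluorescence (525/598 nm). Compounds sat 15 min at room temperature with 20 nM WRN beforehand.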
ADP-Glo counter: ADP-Glo luciferase interference, PI5P4K counter-screen | shares compounds with PI5P4Ka inh | ADP-Glo detection counter-screen, luciferase luminescence, no enzyme | Potency, µM (highest dose often 76.9 µM), hits mostly inhibitors | 1,100 tested, under 10 active
Large screens that a line does not name were inactive (follow-up assays come after a bar, where shown). Unless noted, the call rests on the fitted dose curve; in most records, active means well fitted curve in the direction sought with a large enough effect; inconclusive means small, poorly fitted or top-dose-only effect, or another doubt; inactive means no such curve, though single readings can be large; an effect the other way counts as inactive or inconclusive.

Cc1ccccc1SCc1noc(C(=O)NC(C)C)c1C(=O)O	none
O=C(Nc1ccc(F)c(Cl)c1)C1CCN(S(=O)(=O)c2ccc3[nH]c(=O)ccc3c2)CC1	none (no result: PI5P4Ka inh, WRN helicase inh)
CC(=O)Nc1ccc(N2CCCCC2)c(C(=O)Nc2cccc(C)c2)c1	none (no result: PI5P4Ka inh)
C[N+](C)(C)c1ccc(/C=C/c2ccnc3ccccc23)cc1	none (no result: PI5P4Ka inh, POLB inh, POLH inh, WRN helicase inh)
CCc1ccc(C2CC(=O)N3CN(c4ccccc4)CSC3=C2C#N)cc1 (stereo unspecified)	POLI inh inconclusive, PI5P4Ka inh -95, POLB inh 40µM | ADP-Glo counter inactive
CCOC(=O)CC(NC(=O)c1ccc(C)cc1)c1ccc(OC)cc1 (stereo unspecified)	none
Cc1sc2ncn(CC(=O)N3CCC(C(N)=O)CC3)c(=O)c2c1S(=O)(=O)N1CC(C)CC(C)C1 (stereo unspecified)	POLK inh inconclusive, POLI inh inconclusive, PI5P4Ka inh -90.0 | ADP-Glo counter inactive
O=C(Cc1ccc(Cl)cc1Cl)Nc1cccc(S(=O)(=O)Nc2ccccc2F)c1	PI5P4Ka inh -51, WRN helicase inh 56µM | ADP-Glo counter inactive
CCOC(=O)C1=C(CC)Nc2ccccc2N=C1NC(=O)c1ccc(S(=O)(=O)N(C)C)cc1	POLI inh inconclusive, PI5P4Ka inh -51 | ADP-Glo counter inactive
Cc1ccc2nc3n(c(=O)c2c1)-c1ncccc1C(=O)NC3Cc1ccc(O)cc1 (stereo unspecified)	none (no result: POLK inh, POLI inh, POLB inh)
Cc1nc2ccccc2nc1OCC(=O)NCc1ccc2c(c1)OCO2	POLK inh inconclusive, POLI inh inconclusive, PI5P4Ka inh -62 | ADP-Glo counter inactive
CCC(=O)N1CCCC(C)(C(=O)NS(=O)(=O)c2ccccc2Cl)C1 (stereo unspecified)	none (no result: POLK inh, POLI inh, POLB inh, POLH inh)
Cc1ccc(-n2c(SCC(N)=O)nnc2-c2ccc(S(=O)(=O)N3CCCCC3)cc2)c(C)c1	none (no result: PI5P4Ka inh)
Cc1c(Cc2ccccc2)c(=O)oc2cc(O)ccc12	none
O=C(COC(=O)C1CCC1)Nc1ncc(Cl)cc1Cl	POLI inh inconclusive (no result: POLB inh)
Cc1cc(NC(=O)/C=C/c2ccco2)ccc1NC(=O)c1ccccc1	none
O=S(=O)(c1ccccc1)N1N=C(c2cccs2)CC1c1ccc(Br)cc1 (stereo unspecified)	POLI inh inconclusive, PI5P4Ka inh -54.6 | ADP-Glo counter inactive
COc1ccc(Cc2c(-c3ccco3)nc3ccc(Br)cn23)c(C)c1	PI5P4Ka inh -59.7, WRN helicase inh inconclusive (no result: POLK inh, POLI inh, POLB inh, POLH inh) | ADP-Glo counter inactive
COc1ccc(C(C(N)=O)c2ncc(C(F)(F)F)cc2Cl)cc1OC (stereo unspecified)	POLI inh inconclusive
O=C(COC(=O)C1CCCCC1)Nc1ccccc1OC(F)F	PI5P4Ka inh -68.0, WRN helicase inh inconclusive | ADP-Glo counter inactive
CCOC(=O)C1=C(C)N(CCCC(=O)O)C(=O)NC1c1cccc(OC)c1 (stereo unspecified)	PI5P4Ka inh inconclusive (no result: POLB inh)
Cc1ccc(S(=O)(=O)Nc2cc(=O)[nH]c(SCC(=O)Nc3cccc(C(F)(F)F)c3)n2)cc1	none
O=C1NC(c2cccs2)Nc2ccccc21 (stereo unspecified)	PI5P4Ka inh -58, WRN helicase inh inconclusive | ADP-Glo counter inactive
CC(C)NC(=O)c1onc(CSc2ccccc2F)c1C(=O)O	POLI inh inconclusive, PI5P4Ka inh -65.5 | ADP-Glo counter inactive
CCC(=O)Oc1ccc(C(=O)Nc2cccc(C(=O)c3ccccc3)c2)cc1	PI5P4Ka inh -67 | ADP-Glo counter inactive
CCCCOC(=O)c1cccc(NC(=O)c2cc3ccccc3o2)c1	none (no result: PI5P4Ka inh, WRN helicase inh)
CC(=O)NC(c1cccs1)c1cc([N+](=O)[O-])c2cccnc2c1O (stereo unspecified)	PI5P4Ka inh -72.6, POLH inh inconclusive | ADP-Glo counter inactive
CSc1nc2sc3c(c2c(=O)n1C)CCC3	none
N#CC1(N2CCN(C(=O)c3ccccc3)CC2)CCCCC1	none
CCCCNC(=O)c1onc(CSc2ccc(OC)cc2)c1C(=O)O	PI5P4Ka inh -50.2 | ADP-Glo counter inactive
COc1ccccc1NC(=O)Nc1nc(CC(=O)Nc2cc(F)ccc2F)cs1	PI5P4Ka inh -52, POLH inh inconclusive, WRN helicase inh inconclusive (no result: POLB inh) | ADP-Glo counter inactive
Cc1[nH]n(-c2ccccc2)c(=O)c1C(C[N+](=O)[O-])c1ccccc1Cl (stereo unspecified)	none
O=C(NCCNC(=O)c1ccc(Cl)cc1Cl)c1ccc(Cl)cc1Cl	none (no result: POLK inh, POLI inh, POLB inh, POLH inh)
O=C(NCc1ccc(F)cc1)C1CCN(c2cnccn2)CC1	PI5P4Ka inh -53 | ADP-Glo counter inactive
CCOc1ccc(/C=C2\SC(=S)N(C)C2=O)cc1OC	none
NC(=O)[C@@H]1CC2(CC(c3cccc(NC(=O)COc4ccc(Cl)cc4)c3)=NO2)CN1C(=O)COc1ccc(Cl)cc1 (stereo partly specified)	POLB inh inconclusive | ADP-Glo counter inactive
CCS(=O)(=O)n1nc(-c2ccco2)nc1NCc1ccc(C(C)C)cc1	none (no result: PI5P4Ka inh, WRN helicase inh)
Cc1cc(Br)cn2c(Cc3ccsc3)c(-c3ccco3)nc12	PI5P4Ka inh -90.1, WRN helicase inh inconclusive (no result: POLK inh, POLI inh, POLB inh, POLH inh) | ADP-Glo counter inactive
CC(C)c1cc(=O)[nH]c(N2CCN(Cc3ccc4c(c3)OCO4)CC2)n1	none
N#CC1=C2SCN(c3ccc(F)cc3)CN2C(=O)CC1c1cccc(F)c1 (stereo unspecified)	PI5P4Ka inh -59 | ADP-Glo counter inactive
c1coc(-c2ccc3nncn3c2)c1	PI5P4Ka inh -73, WRN helicase inh 18µM (no result: POLK inh, POLI inh, POLB inh, POLH inh) | ADP-Glo counter inactive
COc1ccc2c(c1)OC(=O)CC2c1ccccc1OC (stereo unspecified)	POLI inh inconclusive (no result: POLB inh)
CCN(CC)C(=O)c1cc(Cl)ccn1	PI5P4Ka inh inconclusive | ADP-Glo counter inactive
O=C(NCC1CCCCC1)c1cccc([N+](=O)[O-])c1	PI5P4Ka inh -62 | ADP-Glo counter inactive
COc1ccc(OC)c(C(=O)COC(=O)c2cccnc2Cl)c1	none
Cc1[nH]c2ccccc2c1/C=N/NC(=O)c1ccccc1	none
Nc1cc(-c2ccncc2)c[nH]c1=O	POLI inh 10µM, PI5P4Ka inh -56, POLH inh inconclusive | ADP-Glo counter inactive
Cc1cc[n+](-c2[nH]c(=O)sc2/C=N/N=C(\[O-])c2ccncc2)cc1C	none
